Assay [1] can be described thus: Quantitative High-Throughput drug screen in 47 multiple myeloma cell lines against the NCATS MIPE library collection: MM1S_ATCC cell viability assay (AID 1918980). Note: nearly all actives have a fitted effect of over 45% in size. The method in brief:
(§1)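 MIPE 4.0 approved/investigational drugs; 500 cells/well; 48 h 37 °C humidified 5% CO2; CTG luminescence readout; DMSO = 100%, media = 0% viability.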

The nature of assay [2]: Quantitative High-Throughput drug screen in 47 multiple myeloma cell lines against the NCATS MIPE library collection: MM1R_ATCC cell viability assay (AID 1918981). Note: nearly all actives have a fitted effect of over 35% in size. The method in brief: as §1
Assay [3] can be described thus: Quantitative High-Throughput drug screen in 47 multiple myeloma cell lines against the NCATS MIPE library collection: LP1_DSMZ cell viability assay (AID 1918982). Note: nearly all actives have a fitted effect of over 35% in size. The procedure, abridged:
as §1

Assay [4] in a line: Quantitative High-Throughput drug screen in 47 multiple myeloma cell lines against the NCATS MIPE library collection: KMS28PE_JCRB cell viability assay (AID 1918983). Note: nearly all actives have a fitted effect of over 35% in size. The procedure, abridged: as §1
Assay [5] is described as follows: Quantitative High-Throughput drug screen in 47 multiple myeloma cell lines against the NCATS MIPE library collection: L363_DSMZ cell viability assay (AID 1918984). Note: nearly all actives have a fitted effect of over 40% in size. The procedure, abridged:
as §1

Assay [6] in a line: Quantitative High-Throughput drug screen in 47 multiple myeloma cell lines against the NCATS MIPE library collection: KMS34_JCRB cell viability assay (AID 1918985). Note: nearly all actives have a fitted effect of over 40% in size. The procedure, abridged: as §1
Assay [7] in a line: Quantitative High-Throughput drug screen in 47 multiple myeloma cell lines against the NCATS MIPE library collection: OCIMY7_PLB cell viability assay (AID 1918987). Note: nearly all actives have a fitted effect of over 65% in size. Conditions: OCI-MY7 myeloma viability, CellTiter-Glo ATP, 48 h; viability (% of DMSO): at 45.8 µM (top of the series). The method in brief:
as §1

Assay [8] in a line: Quantitative High-Throughput drug screen in 47 multiple myeloma cell lines against the NCATS MIPE library collection: OCIMY5_PLB cell viability assay (AID 1918988). Note: nearly all actives have a fitted effect of over 65% in size. The procedure, abridged:
as §1

The nature of assay [9]: Quantitative High-Throughput drug screen in 47 multiple myeloma cell lines against the NCATS MIPE library collection: OPM1_PLB cell viability assay (AID 1918989). Note: nearly all actives have a fitted effect of over 40% in size. The procedure, abridged: as §1
Assay [10] in a line: Quantitative High-Throughput drug screen in 47 multiple myeloma cell lines against the NCATS MIPE library collection: SKMM1_PLB cell viability assay (AID 1919863). Note: nearly all actives have a fitted effect of over 35% in size. Conditions: SKMM1 myeloma viability, CellTiter-Glo ATP, 48 h; viability: hits give low values. The method in brief: as §1
(In general: In ATP-based viability assays light output follows the ATP content of the culture.)

Results filed as inconclusive are left out. A number with no mark means an inactive call. Calls of active or inactive are those of the source. Calls come from the whole dose curve; as a rule, active = well fitted cell-killing curve with a large enough effect; inconclusive = small, poorly fitted or top-dose-only effect, or effect the other way; inactive = no such curve, though single readings can be large or run the other way.
Potency is the fitted concentration of half-maximal effect.

On to `Cn1cc(CNCC2CCN(c3ncc(C(=O)NO)cn3)CC2)c2ccccc21`, for which the Potency in [1] was 16.6 nM (active); in [2], 14.8 nM (active); in assay [3] it was 41.8 nM (active); in assay [4] it was 29.6 nM (active); in assay [5], 26.4 nM (active); in [6], 18.7 nM (active). The Potency was 33.2 nM (active) in assay [7], 16.6 nM (active) in assay [8], 11.8 nM (active) in assay [9] and 59 nM (active) in assay [10].
Regarding `CCCNC(=O)[C@H]1O[C@H]1C(=O)N[C@H](C(=O)N1CCC[C@@H]1C(=O)OC)C(C)CC` (some centres not stated), the Potency in assay [1] was 2350 nM (active); in assay [2], 2350 nM (active); in assay [3], 14800 nM (active); in assay [4], 7430 nM (active); in assay [5], 8330 nM (active); in assay [6] it was 4180 nM (active). Besides, the Potency in assay [7] is 3320 nM (active); in assay [8], 2640 nM (active); in [9] it was 18700 nM (active); in assay [10], 20900 nM (active).
`C=CC[C@@H]1C=C(C)C[C@H](C)C[C@H](OC)[C@H]2O[C@@](O)(C(=O)C(=O)N3CCCC[C@H]3C(=O)O[C@H](C(C)=C[C@@H]3CC[C@H](O)[C@H](OC)C3)[C@@H](C)[C@@H](O)CC1=O)[C@@H](C)C[C@@H]2OC`: the Potency in assay [1] is 1180 nM (active); in [2], 833 nM (active); in assay [3] it was 3320 nM (active); in [4], 2350 nM (active); in assay [5] it was 1180 nM (active); in assay [6], 1480 nM (active). For the same molecule, the Potency in assay [7] is 2090 nM (active); in assay [8], 662 nM (active); in assay [9] it was 2640 nM (active); in assay [10], 1180 nM (active).
Regarding `C[C@H](NCc1ccc(OCc2cccc(F)c2)cc1)C(N)=O`, the Potency is 9350 nM (active) in [1]; 7430 nM (active) in assay [2]; 11800 nM (active) in [3]; 9350 nM (active) in assay [4]; 1480 nM (active) in [5]; 10500 nM (active) in assay [6]. Moreover, the Potency in assay [7] is 3320 nM (active); in assay [8], 7430 nM (active); in assay [9] it was 2640 nM (active); in assay [10], 18700 nM (active).
`COc1cc(C=CC(=O)CC(=O)C=Cc2ccc(O)c(OC)c2)ccc1O`: the Potency in assay [1] was 27000 nM (active); in assay [2], 7620 nM (active); in [3] it was 30300 nM (active); in [4] it was 17100 nM (active); in assay [5], 3030 nM (active); in [6] it was 6790 nM (active). Also, the Potency is 2150 nM (active) in assay [7], 12100 nM (active) in [8], 3820 nM (active) in [9] and 15200 nM (active) in assay [10].
Take `O=C1CSC(=O)N1C(CCc1ccncc1)COc1ccc(-c2cccc([N+](=O)[O-])c2)cc1` (configuration not stated): the Potency in assay [1] is 935 nM (active); in [2], 2350 nM (active); in assay [3], 5900 nM (active); in assay [4] it was 9350 nM (active); in [6], 8330 nM (active); in assay [7], 20900 nM (active). Also, the Potency in assay [8] was 2350 nM (active); in assay [9] it was 16600 nM (active). For the same molecule, the Potency entry in [5] was “inactive”.
`COc1cc(O)c2c(c1)C1OC1C[C@H](O)[C@H](O)C(=O)C=CC[C@H](C)OC2=O` (some centres not stated): the Potency is 2960 nM (active) in [1]; 2640 nM (active) in assay [2]; 5260 nM (active) in [3]; 5900 nM (active) in [4]; 2350 nM (active) in [5]; 2350 nM (active) in [6]. The Potency in assay [7] was 372 nM (active); in assay [8], 3720 nM (active); in [9], 5260 nM (active); in [10] it was 4690 nM (active).
Take `CC(=O)O[C@@]12CO[C@H]1C[C@H](O)[C@@]1(C)C(=O)[C@H](O)C3=C(C)[C@@H](OC(=O)C(O)[C@@H](NC(=O)OC(C)(C)C)c4ccccc4)C[C@@](O)([C@@H](OC(=O)c4ccccc4)[C@@H]21)C3(C)C` (some centres not stated): the Potency result in assay [1], in [2], in assay [3], in assay [4], in assay [5] and in assay [6] was “inactive” each time. Further, the Potency entry in [7], in assay [8] and in assay [9] was “inactive” each time. Also, the viability (usually a read-out of living cells in per cent, often relative to untreated cells) in assay [10] is 60%.
As for `CCc1cnn2c(NCc3ccc[n+]([O-])c3)cc(N3CCCC[C@@H]3CCO)nc12`, the Potency in assay [1] is 20.9 nM (active); in [2] it was 16.6 nM (active); in assay [3] it was 16.6 nM (active); in assay [4], 29.6 nM (active); in [5], 23.5 nM (active); in [6], 14.8 nM (active). In addition, the Potency is 41.8 nM (active) in assay [7], 20.9 nM (active) in [8], 26.4 nM (active) in assay [9] and 33.2 nM (active) in assay [10].
As to `O=C1NCCc2[nH]c(-c3ccncc3)cc21`, the Potency in assay [1] is 3720 nM (active); in [2], 2640 nM (active); in [3] it was 4180 nM (active); in [4], 4690 nM (active); in assay [5], 2350 nM (active); in assay [6], 5260 nM (active). Further, the Potency was 2090 nM (active) in [7], 8330 nM (active) in [8], 4690 nM (active) in assay [9] and 5260 nM (active) in assay [10].
With `COc1cc(C)c(Sc2cnc(NC(=O)c3ccc(CNC(C)C(C)(C)C)cc3)s2)cc1C(=O)N1CCN(C(C)=O)CC1` (configuration not stated), the Potency in [1] is 4180 nM (active); in assay [2], 5900 nM (active); in assay [3], 16600 nM (active); in [4], 9350 nM (active); in assay [5] it was 2960 nM (active); in [6], 14800 nM (active). Also, the Potency was 3320 nM (active) in assay [7], 16600 nM (active) in assay [8] and 20900 nM (active) in assay [10].
On to `CCN(CC)Cc1ccc2cc(COC(=O)Nc3ccc(C(=O)NO)cc3)ccc2c1`, for which the Potency was 590 nM (active) in assay [1]; 332 nM (active) in assay [2]; 935 nM (active) in assay [3]; 662 nM (active) in assay [4]; 372 nM (active) in assay [5]; 418 nM (active) in assay [6]. Further, the Potency in assay [7] was 372 nM (active); in [8], 372 nM (active); in assay [10], 935 nM (active).
On to `COC[C@H](NC(=O)c1cnc(C)s1)C(=O)N[C@@H](COC)C(=O)N[C@@H](Cc1ccccc1)C(=O)[C@@]1(C)CO1`, for which the Potency in assay [1] was 59 nM (active); in assay [2] it was 41.8 nM (active); in assay [3], 148 nM (active); in assay [4] it was 66.2 nM (active); in assay [5] it was 37.2 nM (active); in assay [6], 74.3 nM (active). The Potency in assay [7] is 52.6 nM (active); in assay [8], 37.2 nM (active); in assay [9], 118 nM (active); in assay [10], 372 nM (active).

These data come from PubChem BioAssay (NCATS).
